# DT40 TDP1 no CPT = qHTS for Inhibitors of human tyrosyl-DNA phosphodiesterase 1 (TDP1): qHTS in cells in absence of CPT; DT40 Tdp1-/- hTDP1 cells, no CPT, ATP luminescence, 48 h; Potency, µM (doses to about 46.2 µM), without a hit: at the top dose activity change, negative = growth inhibition, usual class: inhibitors; 420,000 tested, 15% active; AID 686978, 2013; also: potency is read from the fitted curve at half-maximal effect; nearly all actives have a fitted effect of over 55% in size
#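 Compound effects on proliferation are scored in DT40 Tdp1-/-;hTDP1 cells in the absence of CPT. ATP levels (CellTiter-Glo luminescence) are recorded after a ≥48 hr, 37 °C incubation.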
# HT1080-NT tox = qHTS for induction of synthetic lethality in tumor cells producing 2HG: qHTS for the HT-1080-NT fibrosarcoma cell line; HT-1080-NT fibrosarcoma viability, CellTiter-Glo ATP luminescence, 48 h; Potency, µM (highest dose often 46.1 µM), for the others: top-dose activity, negative = less viability, hits mostly cytotoxic; 360,000 tested, 1.6% active;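 also: NT is the 2HG producing partner of a matched IDH1 knockdown line; potency is read from the fitted curve at half-maximal effect; 0% = DMSO-treated cells and -100% = media-only wells without cells; nearly all actives have a fitted effect of over 55% in size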
#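 Toxicity toward the 2HG-producing NT line was scored as %Activity, normalised to DMSO and no-cell wells, from CellTiter-Glo luminescence after 48 hours' treatment.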
# HT1080 IDH1KD tx = qHTS for induction of synthetic lethality in tumor cells producing 2HG: qHTS for the HT-1080-IDH1KD cell line. Potency, µM (series often up to 46.1 µM), without a hit: at the highest dose activity, negative = toxicity, usual class: cytotoxic. AID 686971, 2013. 360,000 tested, 2% active. HT-1080 IDH1 knockdown viability, ATP luminescence, 48 h;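 also: potency is read from the fitted curve at half-maximal effect; 0% = DMSO wells and -100% = cell-free medium wells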
#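 After a 2 h attachment period, IDH1KD HT-1080 cells took pin-transferred compound for 48 h at 37 °C; ATP-based luminescence after 10 min room-temperature reagent incubation reported viability.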
# IL1B secr inh = qHTS for Inhibitors of Inflammasome Signaling: IL-1-beta AlphaLISA Primary Screen | THP-1 LPS/ATP IL-1B secretion, AlphaLISA, 16 h; active compounds read low | activity change, % at 57.5 µM | 360,000 tested, 4.7% active | AID 743279, 2014; in the data active = activity change below about -50%; inconclusive = mostly about -30% to -49%
#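 THP-1 cells pretreated 1 hr with compounds (up to 57.5 uM final), then stimulated with LPS (250 ng/mL final) plus ATP (1.25 mM final); secreted IL-1B measured by AlphaLISA after 16 hr, decreased signal indicating inhibition.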
# TDP1 cell CPT = qHTS for Inhibitors of human tyrosyl-DNA phosphodiesterase 1 (TDP1): qHTS in cells in presence of CPT; chicken DT40 Tdp1-/-;hTDP1 cells + 20 nM CPT, ATP luminescence, 48 h; Potency, µM (doses to about 46.2 µM), for the others: top-dose activity change, negative = growth inhibition, actives largely listed as inhibitors; 420,000 tested, 12% active; also: potency is read from the fitted curve at half-maximal effect; nearly all actives have a fitted effect of over 55% in size
#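 Chicken DT40 Tdp1-/- cells complemented with human TDP1, 400 cells/well, exposed to compounds plus 20 nM camptothecin for at least 48 h at 37 C; viability read as ATP content by CellTiter-Glo luminescence.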
# * marks the source's active call; other numbers are inactive results; ? = inconclusive; · = no result shown; ! = a repeat was not active; [ ] = dose if it differs, or a comment. Compounds with a hit are over-represented: about 19% of the library has one in this group of screens. Unless noted, calls follow the shape of the dose curve; as a rule, active = well fitted curve in the direction sought with a large enough effect; inconclusive = small, poorly fitted or top-dose-only effect, or another doubt; inactive = no such curve, though single readings can be large; an effect the other way counts as inactive or inconclusive. Unless noted, % is scaled to controls: 0 for no effect and ±100 for the full control effect.
SMILES,DT40 TDP1 no CPT,HT1080-NT tox,HT1080 IDH1KD tx,IL1B secr inh,TDP1 cell CPT
Cc1ccc(-c2nc(C)sc2CC(=O)OCC(=O)Nc2cccc([N+](=O)[O-])c2)cc1,-28%,-8%,-18%,33,-22%
Cc1cc(C)c(C)c(S(=O)(=O)NCc2ccncc2)c1C,13µM*,-10%,?,-4,21µM*
Cc1ccc(CNC(=O)c2cccc(Nc3nc4ccccc4n4nnnc34)c2)cc1,10µM*,·,·,·,21µM*
COc1ccc(OC)c(Nc2nc(N)c([N+](=O)[O-])c(NC3CCCCC3)n2)c1,?,21%,10%,14,8.2µM*
COc1ccc(OC)c(NC(=O)C2(C)CCN2C(=O)Cc2ccc(Cl)cc2Cl)c1 (configuration not stated),18µM*,-19%,3%,-1,21µM*
Cc1ccc(S(=O)(=O)N2CCOCC2)cc1C(=O)NC(=S)N1CC(C)OC(C)C1 (configuration not stated),3%,0%,5%,13,4%
COc1ccccc1NC(=S)N/N=C/c1ccc(O)cc1,5.8µM*,-16%,-9%,-101*,7.3µM*
Cc1ccc(Cn2cc(/C=N/Nc3ccc([N+](=O)[O-])cn3)c3ccccc32)cc1,16µM*,?,?,2,?
CCC(C)Sc1ccc(-c2nc3cnccn3c2NC2CCCCC2)cc1 (configuration not stated),16µM*,?,?,-52*!,?
COc1ccccc1OCC(=O)Nc1nnc(-c2ccco2)s1,-13%,-1%,1%,0,-7%
O=C(CSc1nnc(-c2cccnc2)n1-c1ccccc1)N1CCN(c2ccc(F)cc2)CC1,21µM*,4%,5%,-6,?
Cc1cc(Cl)c2c(c1)[C@]1(C(=O)N2)[C@@H]2C(=O)N(Cc3ccccc3)C(=O)[C@@H]2[C@@H]2CCCN21,?,?,?,18,?
CS(=O)(=O)Nc1cc2occ(NC=O)c(=O)c2cc1Oc1ccccc1,-23%,·,·,·,2%
Cc1cc(NC(=O)c2ccc(F)c(S(=O)(=O)N3CCCCC3)c2)no1,-20%,0%,1%,8,-2%
Cc1ccc(C)c(C(=O)C(C)Sc2nc3nn(-c4ccccc4)c(=O)c-3c3n2CCCCC3)c1 (configuration not stated),21µM*,8%,9%,0,?
CN(C)c1ccc(CNc2ncnc3sccc23)cc1,2.1µM*,?,?,14,4.1µM*
Fc1ccc(N/N=C/c2ccncc2)c(F)c1,-21%,-20%,27%,-4,-2%
CC1(c2nnc(Cc3ccccc3)o2)CC(c2ccccc2Br)=NO1 (configuration not stated),?,-1%,-6%,11,-18%
O=C(CCn1c(=O)c2cccn2c2cccnc21)N1CCN(c2ccc(F)cc2)CC1,16µM*,·,·,·,15µM*
O=C(c1cccc(F)c1)N1CCC2(CC1)CN(c1cccc(-c3ccccc3)c1)C2,16µM*,·,·,·,?
Cc1ccccc1S(=O)(=O)NCc1cccnc1,-15%,10%,7%,0,-5%
CC(=O)NC1C(=O)Nc2c1cccc2C(F)(F)F (configuration not stated),-21%,23%,19%,0,-29%
O=C(c1ccccc1)c1ccc2nc(-c3ccco3)c(-c3ccco3)nc2c1,21µM*,?,18µM*,-18,21µM*
COc1ccc(C2=NOC(Cn3nc(C(=O)NCc4ccc(C)cc4)cc3-c3ccccc3)C2)cc1 (configuration not stated),21µM*,-10%,-2%,-9,?
Brc1ccc(CNCCCSc2nnnn2-c2ccccc2)cc1,16µM*,·,·,·,?
SMILES,DT40 TDP1 no CPT,HT1080-NT tox,HT1080 IDH1KD tx,IL1B secr inh,TDP1 cell CPT
CC1CCCCN1C(=O)COC(=O)c1n[nH]c2ccccc12 (configuration not stated),10%,8%,8%,-6,-7%
COc1ccccc1Cc1c(-c2ccc(C)cc2)nc2c(C)cc(Br)cn12,21µM*,?,?,42,21µM*
O=C(NC(O)C(=O)c1ccccc1)c1ccc(F)cc1 (configuration not stated),?,-6%,12%,11,-30%
CCCn1c(N)c(C(=O)CSc2nc(C)nc3sc(C)c(C)c23)c(=O)[nH]c1=O,2%,-1%,-3%,22,-3%
N#Cc1ccc(COC(=O)c2cnc(Cl)c(Cl)c2)cc1,-19%,1%,1%,-88*,17%
Cc1cc(Oc2ccccc2)nc(SCC(=O)Nc2ccc(Cl)c(Cl)c2)n1,18µM*,-12%,-22%,-8,?
Cn1c(NCCO)nc2c1c(=O)n(Cc1ccc(F)cc1)c(=O)n2C,-21%,-3%,1%,24,2%
CCN(CC(=O)Nc1ccccc1C(F)(F)F)C(=O)CN1C(=O)NC(C)(c2ccccc2)C1=O (configuration not stated),-6%,-7%,-4%,5,-4%
Cc1ccc(N=Nc2ccc(N)cc2C)c(S(N)(=O)=O)c1,-24%,?,12%,-8,-22%
Cc1ccc2c(c1)cc1c(=O)[nH]ncn12,-27%,-14%,-11%,7,-1%
CCCCN(C(=O)CSc1nnc(Nc2ccc(C)c(C)c2)s1)c1c(N)n(Cc2ccccc2)c(=O)[nH]c1=O,?,-26%,?,-77*,18µM*
COc1ccccc1C(=Cc1ccc([N+](=O)[O-])cc1)C(=O)O,6%,4%,1%,9,4%
COC(=O)[C@@H](NC(=O)NC1CCCCC1C)C(C)C (some centres not stated),-6%,0%,-12%,5,7%
CCOC(=O)CCC(=O)Nc1ccc(S(=O)(=O)N2CCC(C)CC2)cc1,-12%,11%,3%,5,4%
CCOC(=O)C1C(=O)NC(SCC(=O)Nc2nccs2)=C(C#N)C1c1ccccc1OCC (configuration not stated),13µM*,11%,1%,-6,?
Cc1cnc(CNc2ncncc2-c2cccnc2)cn1,0%,·,·,·,-6%
O=C(CSc1nc2c([nH]c3ccccc32)c(=O)n1-c1ccccc1)Nc1ccc2c(c1)OCO2,23µM*,·,·,·,?
COc1ccc(/C(N)=N/OC(=O)c2cccs2)cc1OC,?,8%,-14%,?,12µM*
